Results on 98 compounds are retold here after PubChem BioAssay AID1416 (The Scripps Research Institute Molecular Screening Center, 2008).

Each structure is given as a SMILES string. In all, about 220,000 compounds went through this assay and about 370 (0.17%) were called active. Only a selection was taken, and actives are over-represented in it overall. A number with no mark means an inactive call.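 How the source made its calls: active means inhibition above the mean inhibition of all tested compounds plus 3 SD, set separately per screening campaign (cut at about 2.9% in these data); inactive means the rest.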

The target of this test is Eukaryotic translation initiation factor 2-alpha kinase 3 (Homo sapiens) (UniProt Q9NZJ5). Briefly: block of dimerizer-induced PERK translation repression, primary screen, PERK inhibitor project, CHO PERK-DD cells, SEAP luminescence, HTS (AID 1416).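 Further: PERK kinase domain activated by AP20187 dimerizer at 100 nM; 0% = DMSO with dimerizer and 100% = rapamycin at 8.4 µM.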 The conditions noted are these: CHO PERK-DD fusion, SEAP luminescence translation reporter; at 5.6 µM; stronger effect = higher value.
Sequence of Eukaryotic translation initiation factor 2-alpha kinase 3 (Homo sapiens) (Q9NZJ5 whole entry, looked up, the tested form may be a part): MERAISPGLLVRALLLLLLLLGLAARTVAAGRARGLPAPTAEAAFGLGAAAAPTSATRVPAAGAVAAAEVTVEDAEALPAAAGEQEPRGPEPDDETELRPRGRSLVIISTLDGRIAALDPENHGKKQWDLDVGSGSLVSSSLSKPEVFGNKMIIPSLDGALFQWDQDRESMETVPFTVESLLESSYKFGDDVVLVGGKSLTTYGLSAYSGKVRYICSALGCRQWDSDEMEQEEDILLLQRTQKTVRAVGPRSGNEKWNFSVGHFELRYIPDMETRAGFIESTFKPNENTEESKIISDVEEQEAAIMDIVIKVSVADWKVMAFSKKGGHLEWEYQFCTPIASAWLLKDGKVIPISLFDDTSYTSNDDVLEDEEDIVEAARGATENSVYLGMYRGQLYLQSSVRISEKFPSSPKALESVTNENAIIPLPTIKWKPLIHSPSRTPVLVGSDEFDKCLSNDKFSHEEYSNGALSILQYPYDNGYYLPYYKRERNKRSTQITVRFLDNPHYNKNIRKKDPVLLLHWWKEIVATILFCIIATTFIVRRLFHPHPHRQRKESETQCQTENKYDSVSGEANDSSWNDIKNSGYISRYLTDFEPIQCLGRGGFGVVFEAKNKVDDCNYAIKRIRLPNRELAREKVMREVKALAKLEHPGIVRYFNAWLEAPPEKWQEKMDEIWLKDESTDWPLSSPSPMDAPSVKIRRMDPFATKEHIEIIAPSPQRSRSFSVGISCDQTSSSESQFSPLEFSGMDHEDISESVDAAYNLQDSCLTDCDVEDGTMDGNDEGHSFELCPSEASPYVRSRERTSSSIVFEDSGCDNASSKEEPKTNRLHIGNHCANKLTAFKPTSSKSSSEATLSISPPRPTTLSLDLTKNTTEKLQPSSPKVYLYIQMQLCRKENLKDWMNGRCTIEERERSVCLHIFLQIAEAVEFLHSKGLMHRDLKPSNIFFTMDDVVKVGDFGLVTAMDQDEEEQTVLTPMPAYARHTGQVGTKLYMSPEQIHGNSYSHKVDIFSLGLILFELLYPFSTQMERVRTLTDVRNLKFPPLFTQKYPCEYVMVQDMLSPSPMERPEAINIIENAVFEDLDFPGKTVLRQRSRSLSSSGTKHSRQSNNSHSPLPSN
By inhibition is commonly meant the relative decrease from the control value, in per cent. Turning to `COC(=O)CSc1nc2c(c(C3CC=CCC3)c1C#N)CCC2` (stereo not drawn), the inhibition was 0.22%.

Regarding `NC(=O)c1ccc(N2CCOCC2)nc1`, the inhibition was 2.55%.

Consider `CCCn1nnnc1NC(=O)COc1ccc(Cl)cc1C`, for which the inhibition was -0.15%.

Take `CS/C(=C\[N+](=O)[O-])Nc1ccc(C)cc1`: the inhibition was 1.47%.

In the case of `COc1ccc(CN2CCCC(CNC(=O)c3ccc(F)cc3)C2)cc1OC` (stereo not drawn), the inhibition is 0.78%.

For `Cc1cc(/C=N/NC(=O)CC2(C)OCCO2)c(C)n1-c1ccc(Cl)c(Cl)c1`, the inhibition was -0.35%.

For `O=C1C=CC(=O)N1c1ccc(N2CCCCC2)cc1`, the inhibition is 3.21% (active).

As to `O=C(O)COc1nsnc1N1CCOCC1`, the inhibition is 2.98% (active).

As to `CCc1cc(C(N)=O)c(NC(=O)c2ccc(OC)cc2)s1`, the inhibition is 0.45%.

Turning to `Cc1ccc(S(=O)(=O)NCC(=O)N(CC(=O)NC(C)(C)C)Cc2cccs2)cc1`, the inhibition was 1.04%.

For the compound `CC(=O)Nc1ccccc1NC(=O)c1cc(C)cc(C)c1`, the inhibition is 0.02%.

For the compound `CC1CC(=S)Nc2ccccc2N1Cc1ccccc1` (stereo not drawn), the inhibition was 0.04%.

Consider `CCN(CC)CC1(O)CCN(C(=O)c2ccc(Cl)c(Cl)c2)CC1`, for which the inhibition was 1.07%.

Regarding `O=C(CN1CCN(S(=O)(=O)c2ccc3ccccc3c2)CC1)NC(=O)NC1CCCCC1`, the inhibition is -1.71%.

As for `Cc1ccc(C)c(NC(=S)NNC(=S)Nc2ccc(C(C)C)cc2)c1`, the inhibition was 0.16%.

For `CCC(C)NCCOCCOc1ccc(Br)cc1C` (stereo not drawn), the inhibition was -0.24%.

`Cc1ccccc1C(=O)Nc1ccc(N2CCCCCC2)cc1`: the inhibition is -0.25%.

For `COc1cc(/C=N/NC(=O)Nc2ccccc2)ccc1OCCOc1ccccc1C`, the inhibition is 0.13%.

In the case of `Cc1ccc(Cl)c(NC(=O)CN(C)CC(=O)Nc2ccc(F)c(F)c2F)c1Cl`, the inhibition is 0.24%.

Take `CCN(CCCNC(=O)C1CCN(S(=O)(=O)c2cnc[nH]2)CC1)c1ccccc1`: the inhibition is -0.73%.

As for `CCCCc1nnc(NC(=O)CSc2nc(N)cc(=O)[nH]2)s1`, the inhibition is 0.08%.

For the compound `CCOC(=O)Cc1ncccc1C(=O)Nc1ccc(OC(F)(F)F)cc1`, the inhibition is 0.3%.

Turning to `CCOC(=O)Cn1c(SC)nc2sc3c(c2c1=O)CC(C)(C)OC3`, the inhibition was 0.18%.

Consider `CCn1cc(CN2CCCC(CNS(=O)(=O)Cc3ccccc3)C2)cn1` (stereo not drawn), for which the inhibition was 1.56%.

As to `CCOCCn1c(-c2ccccc2)nc2ccccc21`, the inhibition was -1.39%.

As to `Cc1ccc2cc(/C=N/NC(=O)[C@@H]3CCCN3)c(Cl)nc2c1`, the inhibition is -0.87%.

Regarding `c1ccc(COc2nsnc2N2CCOCC2)cc1`, the inhibition was 1.4%.

Turning to `CCOC(=O)c1ccc(COC(=O)CCc2nc(-c3ccccc3)c(-c3ccccc3)o2)cc1`, the inhibition is -0.32%.

Turning to `COc1ccc(C2c3c(C)nn(-c4ccccc4)c3NC(=O)N2c2ccccc2)cc1` (stereo not drawn), the inhibition is -0.38%.

Turning to `Cc1nn(-c2ccccc2)c(-n2cccc2)c1C(=O)O`, the inhibition was 0.88%.

Consider `CC(=O)c1cc2c(cc1NC(=O)CN1CCCCCC1)OCO2`, for which the inhibition is -1.22%.

In the case of `CC(C)C[C@H](NC(=O)NCCc1ccc(Cl)cc1)C(=O)O`, the inhibition was 3.16% (active).

`CSc1sc(C(=O)NC(=O)NCc2cccnc2)c(C)c1-c1ccon1`: the inhibition is -0.78%.

On to `COc1ccc(-n2c(C)nc3c(cnn3-c3ccccc3)c2=O)cc1`, for which the inhibition was -0.16%.

Take `O=C(O)/C=C\C(=O)Nc1ccc(OCc2ccccc2)cc1`: the inhibition was 1.09%.

As to `CCOC(=O)Cc1cc(=O)[nH]c(=O)[nH]1`, the inhibition was 1.51%.

For the compound `O=C(O)CC1(CC(=O)Nc2cccc(C(F)(F)F)c2)CCCC1`, the inhibition is 1.02%.

As to `CCOc1ccc(CCNC(=O)C(CC)n2nc(C)n3c(cc4sccc43)c2=O)cc1OCC` (stereo not drawn), the inhibition was -0.56%.

`CCN1CCN(C(=O)CCN2C(=O)c3ccccc3C2=O)CC1`: the inhibition was 1.42%.

Regarding `Cc1c(Cl)c([N+](=O)[O-])nn1CC(=O)NCC1CCCO1` (stereo not drawn), the inhibition is 0.38%.

As to `O=C1COc2ccc(C(=O)COC(=O)c3cccnc3Cl)cc2N1`, the inhibition is 0.94%.

For `Cc1ccc2c(c1)NCC(C(=O)NC1CCC(C)CC1)O2` (stereo not drawn), the inhibition was 0.88%.

Take `COc1ccccc1Cn1c(C)nnc1-c1cnn(C)c1N`: the inhibition is 0.89%.

Consider `CS(=O)(=O)N(CC(=O)Nc1ccc(F)cc1F)c1cccc([N+](=O)[O-])c1`, for which the inhibition was 1.41%.

`Cc1ccc(S(=O)(=O)N(Cc2ccc(Cl)cc2)c2ccccc2C(=O)NCc2cccnc2)cc1`: the inhibition is -0.82%.

As to `Cc1nn(CC2CC2)c(=O)n1N(C)c1ncc(C(F)(F)F)cc1Cl`, the inhibition was 1.31%.

Regarding `O=S(=O)(c1ccc(NC(=S)NN=C(C2CC2)C2CC2)cc1)N1CCOCC1`, the inhibition is 1.01%.

As to `CC(=O)c1ccc(NC(=O)CSC(=S)N2CCCC2)cc1`, the inhibition was -0.15%.

In the case of `Cc1noc(C)c1C(=O)OCC(=O)N1CCN(S(=O)(=O)c2ccc3ccccc3c2)CC1`, the inhibition is 1.94%.

`O=C(C1CCCN1S(=O)(=O)c1ccc(Br)cc1)N1CCOCC1` (stereo not drawn): the inhibition is 1.24%.

Take `CN1CCN(CCC(=O)N/N=C/C=C2\N(C)c3ccccc3C2(C)C)CC1`: the inhibition is 0.12%.

Consider `O=C(COC(=O)c1cnc(Cl)c(Cl)c1)NCc1ccco1`, for which the inhibition is -0.25%.

With `CCCS(=O)(=O)N1CCC(CCOc2ccccc2)(C(=O)OCC)CC1`, the inhibition was -0.64%.

Regarding `O=C(Nc1ccccc1)OCc1cc(-c2ccc(Cl)cc2)on1`, the inhibition is 3.15% (active).

Take `Cc1ccc(SCCC(=O)Nc2cc(C)on2)cc1`: the inhibition was 1.3%.

Consider `Cc1cc(C)n(CC(O)CN(c2ccccc2)S(=O)(=O)c2ccc3ccccc3c2)n1` (stereo not drawn), for which the inhibition is 0.84%.

As to `O=C(c1ccco1)N1CCN(C(=O)C2CCCN(S(=O)(=O)c3cccc4nsnc34)C2)CC1` (stereo not drawn), the inhibition is 0.2%.

Regarding `Cc1cc(NC(=O)COC(=O)COc2ccc(Cl)cc2C)c([N+](=O)[O-])cc1C`, the inhibition is 0.97%.

Regarding `C=CCSC(CC)(CC)C(N)=O`, the inhibition is 2.98% (active).

As to `COc1ccccc1-n1c(-c2cc(-c3ccco3)[nH]n2)n[nH]c1=S`, the inhibition was 1.16%.

Regarding `CCC1(C)Cc2c(sc3nc(SC)[nH]c(=O)c23)CO1` (stereo not drawn), the inhibition was -0.25%.

`CN1CCN(c2ccc(NC(=O)c3ccc4c(c3)[nH]c(=O)n4Cc3ccc(F)cc3)cc2)CC1`: the inhibition is 0.51%.

As to `c1nc(COc2nsnc2N2CCOCC2)cs1`, the inhibition was 0.89%.

For the compound `CC(=O)c1cc2c(cc1N)OCO2`, the inhibition is 4.03% (active).

For `Cc1nn(Cc2ccccc2Cl)c(C)c1NC(=O)Cn1nc([N+](=O)[O-])c(Cl)c1C`, the inhibition was -0.58%.

`CC1CN(C2CCN(C(=O)COc3ccccc3)CC2)CC(C)O1` (stereo not drawn): the inhibition was 0.89%.

As for `Cc1cc(=O)[nH]c(N/N=C/c2c(C)nn(-c3ccccc3Cl)c2Cl)n1`, the inhibition was 0.41%.

With `C=CCSc1nc2ccccc2[nH]1`, the inhibition was -0.36%.

As for `CCCCn1nc(C(=O)Nc2ccc(S(=O)(=O)Nc3ncccn3)cc2)c2ccccc2c1=O`, the inhibition is 0.72%.

As for `Cc1ccc(N2C(=O)C(Cc3ccccc3)NC2=S)cc1` (stereo not drawn), the inhibition was -0.27%.

Regarding `CC(=O)NC(Cc1ccc(F)c(F)c1)C(=O)NC1CCN(C(=O)c2ccc(C)cc2)CC1` (stereo not drawn), the inhibition is 0.06%.

With `COCCNC(=S)N1CCC(NC(=O)C23CC4CC(CC(C4)C2)C3)CC1`, the inhibition is -0.41%.

In the case of `CCn1nc(C)c(CN2CCN(Cc3ccc(OC)c(C)c3C)C(CCO)C2)c1C` (stereo not drawn), the inhibition is -0.31%.

`NC(=O)Cc1ccc2sc(-c3ccccc3)nc2c1`: the inhibition is 0%.

In the case of `COc1ccc(Oc2c(Cl)cnn(-c3ccccc3)c2=O)cc1`, the inhibition is 0.39%.

For the compound `N#Cc1c(NC(=O)c2ccc(N3CCOCC3)c([N+](=O)[O-])c2)sc2c1CCCC2`, the inhibition was 0.19%.

Turning to `CN(c1ccc(OCC(=O)NC2=NCCS2)cc1)S(=O)(=O)c1ccc(F)cc1`, the inhibition was 1.79%.

`Cn1nccc1NC(=O)Nc1ccc(OC(F)(F)F)cc1`: the inhibition was 4.03% (active).

For the compound `O=C(Nc1ccc2cn[nH]c2c1)c1ccc(S(=O)(=O)N2CCOCC2)cc1`, the inhibition is 1.2%.

With `CCOc1ccc(S(=O)(=O)Nc2nccs2)cc1`, the inhibition was 1.47%.

`CCN(CC)CCNc1ccc(Cl)cc1[N+](=O)[O-]`: the inhibition was -0.09%.

As for `CC1=C(C(=O)N(C)C)C(c2ccccc2OC(F)F)NC(=O)N1` (stereo not drawn), the inhibition is 1.73%.

Consider `CN(Cc1ccccn1)Cc1nc(-c2ccc(Cl)cc2)no1`, for which the inhibition was 0.32%.

With `Cc1cccc(C(=O)Nc2ccc(C(=O)/C=C/c3cccs3)cc2)c1`, the inhibition was -1.44%.

As for `O=[N+]([O-])c1ccccc1NCc1ccccc1Cl`, the inhibition is 0.13%.

As to `COc1cc(NS(=O)(=O)c2ccc(NC(=O)CN3C(=O)c4ccccc4C3=O)cc2)ncn1`, the inhibition is 2.32%.

`O=C(Nc1ccccc1)OCc1cn(-c2ccc(Cl)cc2)nn1`: the inhibition was 1.21%.

Take `COC(=O)C1=C(C)NC(=O)CC1c1ccccc1OC` (stereo not drawn): the inhibition was 0.25%.

`O=[N+]([O-])/C(N=Nc1ccccc1)=N\Nc1ccccc1`: the inhibition is 0.56%.

On to `COc1cccc(-c2ccc(C#N)c(SCC(=O)NCCc3ccc(Cl)cc3)n2)c1`, for which the inhibition is 1.75%.

Regarding `CCOC(=O)C1=C(C)N=C2c3ccccc3C(=O)C2C1c1ccc(Br)cc1` (stereo not drawn), the inhibition was 0.04%.

With `O=C(Nc1ccc2c(c1)C(=O)OC2)Nc1cccc2ccccc12`, the inhibition was 1.57%.

With `O=[N+]([O-])c1ccc2c(c1)C(N1CCOCC1)/C(=C/C1(O)CCCCC1)O2` (stereo not drawn), the inhibition is -1.29%.

For `CC(=O)NC1=NN(C(C)=O)C(C)(c2ccc(C)cc2)S1` (stereo not drawn), the inhibition was 0.26%.

In the case of `CSc1ccccc1C(=O)NCc1ccccc1`, the inhibition is 1.84%.

For the compound `O=C(CC1Nc2ccccc2NC1=O)Nc1ccccc1NC(=O)CC1Nc2ccccc2NC1=O` (stereo not drawn), the inhibition is 0.97%.

Turning to `C=C(C)C1CC=C(C)/C(=N\NC(=O)CNc2ccccc2OC)C1` (stereo not drawn), the inhibition is 0.13%.

`CCN(CC)CCOC(=O)c1ccc(NC(=O)CNC(=O)c2ccccc2)cc1`: the inhibition was 2.02%.
